Screens from PubChem.
Most compounds without a hit are left out; they make up all but 11% or so of the library.
HEK cytotox: Cytotoxic Profiling in HEK 293 Cell Line of Diverse Libraries Using Quantitative High-Throughput Screening. HEK 293 viability, ATP luminescence (CellTiter-Glo), 48-72 h. Potency, µM (series often up to 115 µM), inactives show at the top dose activity change, negative = cytotoxicity, usual class: inhibitors. actives 6.6% (n = 94,000). AID 1345083, 2018; also: % is scaled to controls: 0 for no effect and ±100 for the full control effect; nearly all actives have a fitted effect of over 60% in size
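Read-out: CellTiter-Glo ATP luminescence. Cells: HEK 293, 250 cells/well. Exposure: 48 or 72 hr, 37 degree Celsius.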
NPR1 antag: Natriuretic polypeptide receptor (hNpr1) antagonism - Primary qHTS. Atrial natriuretic peptide receptor 1 (Homo sapiens), P16066. HEK293 hNpr1 GloSensor cGMP, ANP-stimulated luminescence. Potency, µM (titrated, usually from 46.3 µM), inactives show at the highest dose activity change, negative = inhibition, hits mostly inhibitors. actives 1.6% (n = 76,000); calls by dose curve; also: % is scaled to controls: 0 for no effect and ±100 for the full control effect; nearly all actives have a fitted effect of over 60% in size
Target sequence (P16066 whole entry, looked up): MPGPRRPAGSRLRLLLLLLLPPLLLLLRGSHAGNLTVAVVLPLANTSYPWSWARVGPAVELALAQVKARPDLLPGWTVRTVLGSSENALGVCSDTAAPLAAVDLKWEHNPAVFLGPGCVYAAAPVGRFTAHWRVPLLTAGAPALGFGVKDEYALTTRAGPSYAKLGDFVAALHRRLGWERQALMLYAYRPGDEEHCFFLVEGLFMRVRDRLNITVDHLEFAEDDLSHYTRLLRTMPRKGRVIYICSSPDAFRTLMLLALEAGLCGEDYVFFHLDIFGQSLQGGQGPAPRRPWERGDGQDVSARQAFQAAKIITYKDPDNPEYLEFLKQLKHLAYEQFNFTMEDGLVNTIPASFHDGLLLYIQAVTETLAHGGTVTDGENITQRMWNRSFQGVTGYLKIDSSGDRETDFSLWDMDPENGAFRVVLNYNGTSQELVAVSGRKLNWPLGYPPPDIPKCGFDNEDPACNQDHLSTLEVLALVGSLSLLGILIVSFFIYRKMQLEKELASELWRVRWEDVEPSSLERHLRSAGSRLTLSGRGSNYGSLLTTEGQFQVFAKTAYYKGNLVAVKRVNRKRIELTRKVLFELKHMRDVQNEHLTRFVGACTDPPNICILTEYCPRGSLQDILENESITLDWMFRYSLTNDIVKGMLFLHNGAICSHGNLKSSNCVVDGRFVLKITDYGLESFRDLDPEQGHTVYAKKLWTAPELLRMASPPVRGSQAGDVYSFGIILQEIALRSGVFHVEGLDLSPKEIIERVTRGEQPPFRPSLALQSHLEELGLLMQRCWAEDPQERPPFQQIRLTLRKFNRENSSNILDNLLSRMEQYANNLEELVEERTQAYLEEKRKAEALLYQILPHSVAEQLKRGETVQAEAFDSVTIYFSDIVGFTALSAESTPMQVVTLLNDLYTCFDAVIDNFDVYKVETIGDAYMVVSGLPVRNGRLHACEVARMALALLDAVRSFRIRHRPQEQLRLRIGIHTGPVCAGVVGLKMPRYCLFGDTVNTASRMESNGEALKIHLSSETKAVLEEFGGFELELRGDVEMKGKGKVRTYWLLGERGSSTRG
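Compound pre-incubated 30 min at room temperature on GloSensor-loaded HEK293 cells stably carrying hNpr1 and the pGS-40F cGMP biosensor. Stimulation uses hNppA at 0.1 nM final; luminescence is taken at baseline and 20 min post-agonist.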
FLuc inh-1: Firefly luciferase inhibition profiling of diverse chemical library using quantitative high-throughput screening. Luciferin 4-monooxygenase (Photinus pyralis), P08659. actives 2.5% (n = 76,000). Potency, µM (highest dose often 115 µM), most hits filed as inhibitors. purified P. pyralis luciferase, luminescence, biochemical. AID 1347043, 2019; also: % is scaled to controls: 0 for no effect and ±100 for the full control effect; nearly all actives have a fitted effect of over 65% in size
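Purified 10nM P. pyralis luciferase with 10uM D-luciferin and 10uM ATP in 50mM Tris acetate pH 7.5, 10mM Mg acetate, 0.01% Tween-20, 0.05% BSA. qHTS titration; luminescence read by CCD imager.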
NIH3T3 tox: Cytotoxic Profiling in NIH 3T3 Cell Line of Diverse Libraries Using Quantitative High-Throughput Screening; NIH 3T3 viability, CellTiter-Glo ATP luminescence, 48-72 h; Potency, µM (titrated, usually from 96.7 µM), for inactives: at the highest dose activity change, negative = cytotoxicity, hits mostly inhibitors; actives 4.3% (n = 94,000); AID 1345082, 2018; also: % is scaled to controls: 0 for no effect and ±100 for the full control effect; nearly all actives have a fitted effect of over 55% in size
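ATP-dependent luminescence (CellTiter-Glo) served as the viability signal for NIH 3T3 cells treated with compound for 48 or 72 hr at 37 °C.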
FLuc SDR no ATP: Firefly luciferase (FLuc-C-HiBiT) SDR gain of signal screen - without ATP; shares compounds with FLuc inh-1; Potency, µM (highest dose often 32.7 µM), for inactives: at the top dose activation (signal gain), usual class: activators; Purified FLuc-C-HiBiT, Nano-Glo HiBiT luminescence, no ATP; actives 7.8% (n = 1,300); also: nearly all actives have a fitted effect of over 55% in size
FLuc SDR ATP: Firefly luciferase (FLuc-C-HiBiT) SDR gain of signal screen - plus ATP. AID 1963319, 2024. shares compounds with FLuc inh-1. Potency, µM (highest dose often 32.7 µM), inactives show at the top dose activation (gain of signal), actives largely listed as activators. purified FLuc-C-HiBiT + ATP, HiBiT complementation luminescence. actives 8.7% (n = 1,300);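 also: signal reports ligand binding via conformational change of the enzyme rather than luciferase catalysis; % of control where 0% means no effect; nearly all actives have a fitted effect of over 55% in size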
FLuc inh-2: Firefly luciferase (FLuc-C-HiBiT) enzymatic inhibition screen - Functional assay; purified FLuc-C-HiBiT enzyme, luciferin luminescence; shares compounds with FLuc inh-1; actives 42% (n = 1,300); Potency, µM (series often up to 32.7 µM), for inactives: at the highest dose activity change, negative = inhibition, usual class: inhibitors; AID 1963320, 2024; also: % is scaled to controls: 0 for no effect and ±100 for the full control effect; nearly all actives have a fitted effect of over 70% in size
Numbers without * were called inactive; i = inactive; ? = inconclusive; . = no result given; [ ] = remark or other dose. Unless noted, calls follow the shape of the dose curve; as a rule, active = well fitted curve in the direction sought with a large enough effect; inconclusive = small, poorly fitted or top-dose-only effect, or another doubt; inactive = no such curve, though single readings can be large; an effect the other way counts as inactive or inconclusive. Potency is read from the fitted curve at half-maximal effect.

SMILES	HEK cytotox	NPR1 antag	FLuc inh-1	NIH3T3 tox	FLuc SDR no ATP	FLuc SDR ATP	FLuc inh-2
Cc1nc(N2CCC(NC(=O)c3ccccc3F)CC2)cc(C(F)(F)F)n1	-2%	-12%	i	-8%	.	.	.
CCCN1CCCC2(CCN(c3cc(C)c4cccc(OC)c4n3)C2)C1=O (centres undefined)	?	-2%	i	-17%	.	.	.
CC(=O)N1CCN(C(=O)c2ccc3nnc(-c4cc[nH]c4)n3c2)CC1	3%	.	.	0%	.	.	.
CCc1noc(-c2cn(C3CCN(C(=O)c4ccc(C)cc4C)C3)nn2)n1 (centres undefined)	?	?	i	?	.	.	.
COc1ccc(C(=O)Nc2ccc3c(c2)CN(C(C)c2ccc(F)cc2)C(=O)CO3)cc1OC (centres undefined)	?	-16%	i	?	.	.	.
COCC(=O)N1CCc2nc(C)nc(-c3ccc(OC)cc3)c2C1	-23%[172 µM]	2%[70.6 µM]	i	-29%[138 µM]	10%[49.3 µM]	8%[49.3 µM]	-5%[49.3 µM]
COc1ccc2c(c1)OC[C@@H]1CN(C)C(=O)CCN(C(=O)Cc3cccs3)[C@H]21	-2%	.	.	?	.	.	.
O=C(N[C@H]1C[C@H]2C(=O)NC[C@@H](CCC(=O)N3CCCCC3)N2C1)c1ccc(F)c(Cl)c1	4%	-1%	i	-4%	.	.	.
Cc1cn2nc(C(=O)Nc3ccc(N(C)C)cc3)cc2c(N2CCCC2)n1	?	10%	5µM*	?	13%	13%	?
COc1ccc(CCNc2nc3ccccc3c3nc(-c4cccc(C)c4)nn23)cc1OC	.	.	.	.	15%	12%	?
COc1ccc(-c2ccccc2C(=O)N2CCC(NC(=O)c3ccc(F)cc3)CC2)nn1	i	.	.	-10%	.	.	.
O=C(Nc1ccc2c(c1)OCCO2)N1CCCC(c2nnnn2-c2ccccc2)C1 (centres undefined)	?	.	.	-27%	.	.	.
COC(=O)CNC(=O)c1ccc2nnc(Cc3ccc(OC)cc3)n2c1	4%	.	.	-19%	.	.	.
COc1ccc(NC(=O)N2CCc3c(c4ccccc4n3C)C2)cc1	?	-3%	?	?	.	.	.
O=C(O)c1ccc(-c2noc(-c3cccc(Cl)c3)n2)cc1	.	.	.	.	?	?	7µM*
COc1ccc(CNC(=O)C2CN(C3CCCC3)C(=O)N2)cc1 (centres undefined)	-6%[172 µM]	.	.	-15%[138 µM]	.	.	.
Cc1nc(NCc2csc(-c3cnccn3)n2)cc(C2CC(O)C2)n1 (centres undefined)	?	1%	i	?	.	.	.
Cc1cn2c(=O)cc(COC(=O)c3ccccc3F)nc2s1	.	.	.	.	12%	?	?
COc1ccc(-c2noc([C@@H]3CCCN3C(=O)c3cc(Cl)ccc3F)n2)cc1OC	?	-14%	i	?	.	.	.
Cn1c([C@H]2CCN(C3CCCCC3)C2)nc2ccccc21	?	-26%[70.6 µM]	7.1µM*	?	18%[65.7 µM]	12%[65.7 µM]	?
COc1cccc(-c2csc(CN3CCCC(C)(NC(C)=O)C3)c2)c1 (centres undefined)	?	-6%[70.6 µM]	5µM*	?	17%[49.3 µM]	16%[49.3 µM]	?
O=C(NC1CCN(c2cc(-c3ccc(F)cc3)[nH]n2)C1)c1ccc2[nH]ccc2c1 (centres undefined)	?	-8%	i	?	.	.	.
COc1ccc(C(=O)N[C@@H]2C=C[C@@H](c3c(C)nn(-c4ccc(C(F)(F)F)cc4)c3C)C2)cc1	?	1%	i	?	.	.	.
COc1cccc(-c2ccc(CN)cc2)c1	-29%[172 µM]	.	.	?	.	.	.
